In the supplement of paper PMC6555819:

How the values were obtained:
Experiment in all cases: PBM binding z-score (relative to random genomic background probes); higher = stronger binding; sequences stand for … in GC…GCGATTGACAGCGTAGAATGAAGG
[1] = test system: FXR:RXRa (NR concentration 270 nM, RXRa partner concentration 90 nM)
Method in brief: (§1)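 On custom Agilent 4×180K arrays, double-stranded probes with 34-nt variable regions carried direct-repeat seeds, single-nucleotide variants, half-site ablations or random human genomic background. Ligand-free nuclear receptor dimers were applied for 1 h, and binding was read with antibodies against each partner (one per run). Binding z-scores come from regression-normalized fluorescence, with the random background probes as reference.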

[2] = test system: LXRa:RXRa (NR concentration 270 nM, RXRa partner concentration 90 nM)
Method in brief: as §1

[3] = test system: LXRa homodimer (NR concentration 270 nM)
Method in brief: as §1

[4] = test system: LXRb:RXRa (NR concentration 270 nM, RXRa partner concentration 90 nM)
Method in brief: as §1

[5] = test system: LXRb homodimer (NR concentration 270 nM)
Method in brief: as §1

[6] = test system: PPARa:RXRa (NR concentration 270 nM, RXRa partner concentration 90 nM)
Method in brief: as §1

[7] = test system: PPARg:RXRa (NR concentration 180 nM, RXRa partner concentration 90 nM)
Method in brief: as §1

[8] = test system: PPARg:RXRa 270nM:90nM, anti-RXR (NR concentration 270 nM, RXRa partner concentration 90 nM)
Method in brief: as §1

[9] = test system: PPARg:RXRa 30nM:10nM, anti-RXR (NR concentration 30 nM, RXRa partner concentration 10 nM)
Method in brief: as §1

[10] = test system: PPARg:RXRa 90nM:30nM, anti-RXR (NR concentration 90 nM, RXRa partner concentration 30 nM)
Method in brief: as §1

| Sequence | PBM binding z-score [1] | PBM binding z-score [2] | PBM binding z-score [3] | PBM binding z-score [4] | PBM binding z-score [5] | PBM binding z-score [6] | PBM binding z-score [7] | PBM binding z-score [8] | PBM binding z-score [9] | PBM binding z-score [10] |
| --- | --- | --- | --- | --- | --- | --- | --- | --- | --- | --- |
| GGAACGAGGGCAAAGTGGATAGCATCTGTCGACG | 0.8 | 0.482 | -0.564 | 0.23 | -0.66 | 2.86 | 4.34 | 5.37 | 3.71 | 5.67 |
| GCTAGCAGACCATTTGGGTCACTCAATGACGGGC | -0.199 | -0.301 | -0.619 | -0.213 | -1.15 | 0.904 | 0.52 | -0.0173 | -0.573 | -0.229 |
| TAGCCTAGGTCATGCGGGCAAGTATAGTGTCGGC | 4.44 | 3.3 | 0.517 | 1.94 | -0.137 | 3.73 | 2.32 | 2.59 | 0.322 | 1.54 |
| CCCAGCAGGCCAGGGTCACTCAAGCATTTCGCTT | 2.03 | 1.48 | -0.513 | 1.61 | -0.79 | 2.8 | 0.0881 | 0.885 | -1.03 | 0.0104 |
| CCGACTGGGGCAGAAAGGTTACCTTACCATCCGG | -0.0725 | 0.286 | -0.251 | 0.547 | -1.39 | 1.73 | 1.36 | 2.55 | 0.398 | 1.91 |
| ACCATTAGTTGAGACGAGGGCAACCGATAGGTTG | 0.428 | 0.177 | 3.5e-05 | 0.214 | -0.155 | 0.553 | 0.56 | -0.0707 | 0.0624 | -0.228 |
| CCTGCGAGGTCAATGGTCAGCTAAAGCAGCTCGC | 7.26 | 5.25 | 0.691 | 4.29 | 0.981 | 5.73 | 5.75 | 6.01 | 2.22 | 4.25 |
| CCTAGCAGGCTAGGGTCACTCAAGCATTTCGCTT | 2.86 | 2.4 | -0.638 | 2.55 | -0.881 | 3.67 | 0.643 | 1.87 | -0.254 | 0.841 |
| CGTCCAAGGTCAAGGTCAGAGAAAGAGACTCGAA | 7.9 | 5.84 | 0.844 | 4.67 | 0.838 | 5.99 | 6.4 | 6.27 | 2.49 | 5.02 |
| GATACAGGGTCAAGGCCCGAGTACGCGTATTGAT | 6.52 | 4.01 | -0.361 | 3.39 | -0.411 | 5.39 | 5.65 | 5.62 | 2.48 | 4.12 |
| ACTATTAGATGAGACGAGGGCAACCGATAGGTTG | 0.455 | 0.107 | 0.389 | 0.0232 | 0.456 | 0.35 | 1.04 | 0.132 | 0.496 | 0.603 |
| TCATAAAGGTAAACAGGTGAAAGTCCGTAAGTTA | 1.21 | 1.53 | 0.0462 | 1.44 | -0.2 | 2.83 | 2.29 | 3.47 | 4.28 | 3.89 |
| CCAGACAGGTGAGAAGGTAACACAGCCTCGATTA | 0.191 | 0.2 | 0.0952 | 0.413 | -0.0709 | 1.1 | 0.941 | 0.656 | 0.112 | 0.637 |
| GGAACGAGAGCAAAGTTGATAGCATCTGTCGACG | -0.381 | -0.564 | -0.809 | -0.767 | -1.1 | 2.02 | 3.1 | 4.59 | 3.13 | 5.43 |
| TCGAATAGGTTAGTCGGGGCATTCAGCCAACATA | 0.693 | 0.608 | -0.0621 | 1.02 | -0.284 | 1.29 | 0.133 | 1.54 | 2.74 | 1.94 |
| ATACCAAAGTGATCGTGAGGTCGTTGATACTAAC | 1.23 | 0.707 | 0.848 | 0.923 | -0.182 | 0.935 | 0.235 | 0.258 | 0.0966 | -0.173 |
| TCTGCTAGGTCAGCGATGGTCAGCTAATCTGCTA | 1.17 | 0.657 | -0.944 | 0.271 | -0.838 | 1.66 | 0.772 | 1.62 | 1.56 | 1.29 |
| AGAATGAAGTTATTAAGATCAGGGAATTGCGGTC | -0.377 | -0.535 | -0.241 | -0.514 | -0.42 | -0.386 | 0.173 | -0.222 | 0.106 | 0.114 |
| CAAACTAGGTCAAAGGTCAAAGTCGAGCCAACCA | 8.73 | 7.31 | 6.02 | 7.38 | 3.55 | 7.8 | 14 | 11.4 | 12.3 | 13.1 |
| ATCTCTAGGTAACAAGCTCAGTGAAAGAGAGGAC | 0.331 | 0.45 | -0.0616 | -0.105 | 0.556 | 0.394 | 0.682 | 0.77 | 0.327 | 0.644 |
| TGAATGAGGTTATAAGATCAGTGAACGTTGCAAA | 1.18 | 1.34 | -0.254 | 1.17 | -0.0173 | 2.66 | 1.29 | 1.72 | 0.94 | 1.35 |
| GCTTACGGGTTAAAGGTTATAGCATGAATAGAAT | 4.76 | 4.09 | 0.422 | 4.17 | 0.397 | 5.9 | 8.86 | 7.5 | 6.81 | 8.18 |
| AGAATGAGATTAAGATCAGGGAAACAGAATACAT | -0.282 | -0.601 | -0.0604 | -0.466 | -0.594 | -0.494 | 0.75 | -0.304 | 0.17 | -0.228 |
| GCTAGTTGGTCAGTAAAAGGTCACACGCCGGTCG | 3.48 | 4.98 | 4.69 | 4.1 | 0.629 | 4.52 | 3.32 | 4.66 | 2.53 | 4.53 |
